In PubChem BioAssay (NCI) one finds growth data, which are given here for 33 compounds.

About 83,000 compounds went through this panel and 20% of them were active in at least one assay; those are over-represented in the sample as a whole.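 96-well plates, one dose, 48 hours. Percent growth reported; active if below 10.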 Values without a mark were called inactive. Active and inactive are the calls of the source.

This assay concerns HOP-62 NSCLC. Kind of assay: NCI-60 one-dose screen, 48 h (100 = growth as untreated, 0 = no growth, -100 = all killed). To be noted: 10 µM unless noted.
Regarding `Fc1ccc(COc2ccc(Nc3ncnc4sc5c(c34)CCCC5)cc2)cc1`, the growth was 97.2%.

Regarding `COc1cc(C2Cc3ncccc3-c3[nH]c(=O)c4cccnc4c32)cc(OC)c1OC` (stereo not drawn), the growth was 21.7%.

In the case of `O=C(c1ccc(Cl)cc1Cl)N1c2ccccc2Sc2ccccc21`, the growth is 64.7%.

In the case of `O=C(N/N=C/c1ccc([N+](=O)[O-])cc1)c1ccc2nc(-c3ccc(Cl)cc3)[nH]c2c1`, the growth was 44.8%.

As to `O=C(NCc1ccccc1O)c1cccc2ccccc12`, the growth was 86.5%.

Regarding `CC1=C(C(=O)n2c3ccccc3c3ccccc32)C(c2cccc([N+](=O)[O-])c2)C(C(=O)n2c3ccccc3c3ccccc32)=C(C)N1`, the growth is 102%.

As for `COc1ccc(/C=C/C(=O)c2ccc(NC(=O)CSc3nnc(-c4cc(-c5ccccc5)nc5ccccc45)n3-c3ccccc3)cc2)cc1`, the growth was 97.3%.

As to `Cn1cc(-c2nc(-c3c[nH]c4ccncc34)cs2)c2cc(Br)ccc21`, the growth was -69.7% (active).

In the case of `C#Cc1cccc(Oc2ccc(NC(=O)CCl)cc2)c1`, the growth was 83.5% [8.25 µM].

`CC1(C)CC[C@]2(C(=O)N3CCOCC3)CC[C@]3(C)C(=CC[C@@H]4[C@@]5(C)C/C(=C/c6ccncc6)C(=O)C(C)(C)[C@@H]5CC[C@]43C)[C@@H]2C1`: the growth was 19.8%.

Take `CC(C)c1ccc(NC(=O)Nc2ccc(NC(=O)c3ccccc3N)cc2)cc1`: the growth was 22.6%.

With `Cc1cc(C(=O)Nc2cc(Nc3ncccc3-c3ncnc4nc[nH]c34)ccc2F)cc(C(F)(F)F)c1`, the growth is 38.5%.

`COc1cc2c3c(n(CCCCNCCCn4c5c(c6cc(OC)c(OC)cc6c4=O)C(=O)c4cc6c(cc4-5)OCO6)c(=O)c2cc1OC)-c1cc2c(cc1C3=O)OCO2`: the growth is 90.5%.

On to `CNC(=O)c1c(NC(=O)c2ccc(C(C)(C)C)cc2)sc2c(CN(C)C)c(O)ccc12`, for which the growth is 8.39% (active).

Regarding `CCCCn1sc(=O)n(Cc2ccc(CNC(=O)OCc3ccc4c(Cl)cc(Cl)c(O)c4n3)cc2)c1=O`, the growth was 40.4%.

Take `O=C1Nc2ccc(F)cc2/C1=N/c1nnc(Sc2ccccc2)s1`: the growth is 94.7%.

`N#Cc1c(N2CCOCC2)nc(=S)[nH]c1-c1ccccc1`: the growth is 51.3%.

As for `O=C(CSc1nnc2sc(Nc3cccc(Cl)c3)nn12)c1ccc(F)cc1`, the growth is 97.7%.

Consider `C=C(CO)[C@@H]1CC[C@]2(COC3CCCCO3)CC[C@]3(C)[C@H](CC[C@@H]4[C@@]5(C)C=C(C=O)C(=O)C(C)(C)[C@@H]5CC[C@]43C)[C@@H]12` (stereo partly drawn), for which the growth is -86.8% (active).

In the case of `COc1ccc(-c2cc(C(=O)N3N=C(c4ccc(N)cc4)CC3c3ccccc3)c3ccccc3n2)cc1` (stereo not drawn), the growth was 30.6%.

Turning to `COc1ccc(-c2cc(-c3cc(OC)c(OC)c(OC)c3)c(C#N)c(=O)n2CCCCCC(=O)NO)cc1`, the growth is 102%.

Consider `Cn1ccnc1C(=O)/C=C/c1ccc(C(=O)Nc2ccc(F)cc2)cc1`, for which the growth is 5.2% (active).

On to `C=C1C(=O)O[C@H]2[C@H]1CC/C(COC(=O)NCCCCCCCCNC(=O)OC/C1=C/CC[C@@]3(C)O[C@H]3[C@H]3OC(=O)C(=C)[C@@H]3CC1)=C\CC[C@@]1(C)O[C@@H]21`, for which the growth was -38.2% (active).

With `C/C(C=O)=C\c1ccc2c(c1)OCO2`, the growth is 108%.

Take `COc1cccc(/C=C/C(=O)c2cc3c(N)c(C(=O)Nc4cccc(Cl)c4C)sc3nc2C)c1`: the growth is -24.1% (active).

`COC(=O)/C=C1/SC(=Nc2cccc(Cl)c2)N(CCc2c[nH]c3ccc(O)cc23)C1=O`: the growth is 15.4%.

For the compound `CCC/C(=N\NC(N)=O)C(OC)OC`, the growth was 109%.

Regarding `COc1ccc2cc(Cn3cc[n+](Cc4ccc5ccccc5c4)c3)ccc2c1`, the growth was 49.8%.

`Cn1c(=O)c2c(c3ccccc31)OC(N)=C(C#N)C21C(=O)c2ccccc2C1=O`: the growth is 80.3%.

With `CN1CCN(c2ccc3c(c2)nc(NNC(=O)c2cnccn2)c2cccn23)CC1`, the growth was 25.1%.

As for `Cc1cc(C)c(-c2c(O)c(Br)c(-c3c(C)cc(C)c(Br)c3C)c(O)c2Br)c(C)c1Br`, the growth was 62%.

`CCN(CC)S(=O)(=O)c1ccc(S(=O)(=O)N2CCC[C@@H](C(=O)N3CCN(C(=O)OC(C)(C)C)CC3)C2)cc1`: the growth is 66.1%.

Turning to `O=C1/C=C/[C@@H](O)[C@@H]2C[C@@H](O)C[C@H]2/C=C/CCC[C@H](CCOCc2ccccc2)O1`, the growth was 30.9%.
